High-throughput results: PubChem BioAssay, several laboratories
Hits are enriched below; roughly 3.6% of the tested compounds scored in any of these assays.
BoNT-F LC inh = BoNT F light chain protease inhibition; 360,000 compounds, 0.22% hits; inhibition, % at 10 µM; Multiplex microsphere protease cleavage assay, flow cytometry; AID 588497; in the data active means inhibition above about 35%, passing the limit was not always enough; inconclusive means no clear call, values can overlap the other calls; further: plate controls were buffer without enzyme for full effect and enzyme alone for no effect
Autofluor counter = counter-screen for toxin protease inhibitors: compound fluorescence. compound autofluorescence counterscreen, microsphere flow cytometry; stronger effect = higher value. fluorescence intensity (no concentration beside the values). 360,000 compounds, 3.1% hits; in the data active means fluorescence intensity above about 16000; inconclusive means no clear call, values can overlap the other calls
BoNT-A LC inh2 = blocks Botulinum neurotoxin A light chain protease; multiplex microsphere protease substrate cleavage, flow cytometry; inhibition, % at 10 µM; 360,000 compounds, 0.17% hits; AID 588499; further: plate controls were buffer without enzyme for full effect and enzyme alone for no effect
SARS 3CLpro inh = SARS-CoV 3CLpro protease inhibition. P0C6X7. recombinant SARS-CoV 3CLpro, quenched FRET peptide cleavage. inhibition, % at 6 µM. 290,000 compounds, 0.14% hits. AID 1706; in the data active means inhibition above about 12%
BJeLR lethal = kills HRASV12-expressing BJeLR cells | 300,000 compounds, 0.17% hits | BJeLR (HRASV12) viability, CellTiter-Glo ATP luminescence, 48 h | inhibition, % (test concentration not listed); in the data active means inhibition above about 50%; inconclusive means no clear call, values can overlap the other calls
Anthrax LF inh2 = blocks Bacillus anthracis lethal factor protease | P15917 | multiplex microsphere protease cleavage assay, LF | inhibition, % at 10 µM | 360,000 compounds, 0.12% hits; further: plate controls were buffer without enzyme for full effect and enzyme alone for no effect
An asterisk follows results filed as active; u = inconclusive; x = no result given. Unless noted, no stated cut-off is given here; in the data, active means inhibition above about 30%; inconclusive means no clear call, values can overlap the other calls; inactive means below that.

SMILES	BoNT-F LC inh	Autofluor counter	BoNT-A LC inh2	SARS 3CLpro inh	BJeLR lethal	Anthrax LF inh2
Cc1ccc2nc(SCc3ccc([N+](=O)[O-])cc3)[nH]c2c1	0	9935	0	-1	-1	-2
Cc1cc(C)c(S(=O)(=O)N2C[C@H]3CON(C)[C@H]3C[C@H]2c2ccc(N3CCCCC3)cc2)c(C)c1	13	34680*	-11	x	x	-21
COc1cc(CNCCNC(=O)c2nonc2N)ccc1OCc1ccc(Cl)nc1	-9	2271	0	-2	-5	-2
CN(c1ccccc1C(=O)Nc1cccc(Cl)c1Cl)S(C)(=O)=O	0	22508*	0	-3	4	-2
O=P(Nc1ccccc1)(Nc1ccccc1)Oc1ccc(Cl)cc1	0	23234*	0	-4	0	-1
O=C(O)c1ccc2c(c1)C(=O)N(c1ccc(Nc3ccccc3)cc1)C2=O	-2	3756	-1	7	2	3
CC1=C(C(=O)OC(C)(C)C)C(c2cccs2)NC(=O)N1 (stereo not given)	-8	2027	-1	-3	-1	-1
Cn1c(SCCOc2ccc(Cl)cc2)nnc1-c1ccncc1	-1	23566*	0	2	3	4
CCCC(=O)Nc1c(-c2ccccc2Cl)c(=O)c2ccccc2n1C	7	3584	-1	0	3	-3
O=C(Nc1ccc(Cl)c(C(F)(F)F)c1)C1CCCN(S(=O)(=O)c2cnc[nH]2)C1 (stereo not given)	-4	20180*	-1	6	5	-3
CC(=O)NC(C)C(c1cccs1)N1CCN(c2ccccc2)CC1 (stereo not given)	1	16460*	u	4	-8	-2
O=C(CN1CCN(S(=O)(=O)c2cccc(Cl)c2)CC1)NCC1(N2CCOCC2)CCCCC1	12	8453	2	x	x	2
COc1cc(NC(=O)CN(C)S(=O)(=O)c2ccc3c(c2)CCC(=O)N3)cc(OC)c1	0	4202	0	2	-1	-7
Cc1cc(=O)[nH]c(SCCCOc2ccc(F)cc2)n1	-1	23808*	0	-6	5	1
COc1ccc(S(=O)(=O)NCCOc2ccccc2)cc1OC	4	22108*	1	-6	6	0
Cc1ccc(-n2c(SCc3ccc([N+](=O)[O-])cc3)nc3ccccc3c2=O)cc1	2	20811*	4	-4	-3	-6
O=C(CCS(=O)(=O)c1ccccc1Cl)NCCC1=CCCCC1	-2	5430	0	1	-6	0
Cc1ccc(-c2nnn(CC(=O)N(CC3CCCO3)C(C(=O)NC3CCCC3)c3ccc(O)cc3)n2)o1 (stereo not given)	0	3214	0	2	-7	4
CCOC(=O)c1c(-c2ccccc2)nc2cc(C)ccn12	-2	4233	0	1	-10	-8
CC(=O)NCCn1c(SCC(=O)NCCC(C)C)nc2ccccc2c1=O	-3	23356*	-4	-2	4	0
Cc1cccc(C(=O)NNC(=O)C2CCN(C(=O)OC(C)(C)C)CC2)c1	0	5549	0	-2	0	0
COc1ccc(-c2ncccc2O)cc1	-7	2533	0	-3	-1	0
CCOC(=O)c1ccc(N=C2NC(=O)CS2)cc1	1	23536*	-2	-3	10	-2
CCOC(=O)c1sc2c(c1C)c(=O)c(C(=O)OCC)cn2CC	4	19706*	1	-7	4	-4
COC(=O)c1[nH]c(C)c(/C(O)=C2\C(=O)C(=O)N(CCN(C)C)C2c2cccs2)c1C (stereo not given)	-2	20496*	1	0	-4	-5
SMILES	BoNT-F LC inh	Autofluor counter	BoNT-A LC inh2	SARS 3CLpro inh	BJeLR lethal	Anthrax LF inh2
Cc1nn(Cc2ccccc2)c(C)c1NC(=O)c1cc(-c2cccs2)on1	0	16449*	0	1	1	-3
COc1ccccc1NC(=O)N1CCN(c2cc(-c3ccccc3)nc3ncnn23)CC1	0	22826*	u	-1	4	-1
CC1CCCCN1C(=O)Cn1c(=O)n(CCC(=O)NCc2ccco2)c(=O)c2sccc21 (stereo not given)	4	19227*	2	-4	-3	-1
O=C(Nc1ccncc1)c1ccc(-c2ccccc2)cc1	-8	3354	0	2	18	-3
O=C(Nc1nccs1)c1cc2sccc2n1Cc1ccc(F)cc1	-3	16836*	u	2	14	1
CCN1c2ccccc2NC2N=C(OC)C(c3ccccc3)C21 (stereo not given)	-11	25940*	u	2	-19	0
O=C1CC(c2ccc3c(c2)OCO3)c2cc3c(cc2N1)OCO3 (stereo not given)	-8	2493	0	1	2	-2
O=C(CN1C(=O)NC2(CCCCCCC2)C1=O)N1CCN(C(=O)c2ccco2)CC1	5	2618	0	4	-9	-2
O=C(Nc1ccccc1C(=O)O)c1cccc(NS(=O)(=O)c2ccc(Br)cc2)c1	6	3689	0	11	-11	6
Cn1c(Cn2c(=O)sc3ccccc32)nnc1SCC(=O)N1CCOCC1	-7	5622	0	0	0	-3
Cc1ccc2oc(C(=O)Nc3c(C)n(C)n(-c4ccccc4)c3=O)c(C)c2c1	x	x	x	2	x	x
Cc1sc2ncnc(N/N=C/c3ccc(O)cc3)c2c1C	-2	10164	-1	3	-2	-3
Cc1ccc(NC2=CC(=O)C(=O)c3ccccc32)cc1	-5	16510*	-1	1	-1	-2
CC(C)c1nnc(NC(=O)C2CCCCC2)s1	-18	4719	-1	-3	5	-10
CCn1cc(C(=O)NCc2ccco2)c(=O)c2cc(S(=O)(=O)N3CCc4ccccc4C3)ccc21	-2	20784*	-1	-2	6	-2
COc1ccc(OC(=O)c2cccc(S(=O)(=O)N3CCCC3)c2)cc1	-5	24453*	-5	-5	2	-3
CCOC(=O)c1csc(CCNC(=O)c2ccccc2)n1	-6	3670	0	x	x	-5
O=C(COc1ccc2c(c1)oc(=O)c1ccccc12)NCCN1CCOCC1	2	5040	1	4	-4	-1
Cc1cccc2c1OCC/C2=N\NC(=O)COc1ccccc1	-1	20669*	-2	2	-8	0
